What all share (experiment): DAPPL (digital affinity profiling via proximity ligation, sequencing); 10 mM Tris-HCl pH 7.5, 50 mM NaCl, 1 mM DTT, 4% glycerol, room temperature, 30 min; GST-TFs on glutathione beads, 16-mer random dsDNA library, 0.1% formaldehyde crosslink after washing; high values mean tight binding
Assay [1] addresses T1, FEV (Homo sapiens, UniProt Q99581 1-238).
T1 sequence: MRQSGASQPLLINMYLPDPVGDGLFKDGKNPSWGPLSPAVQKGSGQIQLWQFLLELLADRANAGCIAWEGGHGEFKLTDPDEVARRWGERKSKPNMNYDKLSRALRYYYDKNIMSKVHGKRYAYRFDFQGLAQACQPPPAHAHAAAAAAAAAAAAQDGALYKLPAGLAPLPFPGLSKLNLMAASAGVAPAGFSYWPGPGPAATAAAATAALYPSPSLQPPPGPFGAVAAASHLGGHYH
To be noted: protein: recombinant; tags: N-terminal GST; dsDNA, one strand shown. The method, boiled down: (§1)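 After expression in yeast as GST fusions, human transcription factors were bound to glutathione beads, DNA-barcoded and mixed with a tag-only sample. The pools were incubated with 200 nmole of a 16-mer random double-stranded DNA library in Tris/NaCl/DTT/glycerol buffer (30 min, room temperature), washed and crosslinked with 0.1% formaldehyde. Proximity ligation with BsaI/T4 ligase ran for 1 h at 37 °C, before PCR amplification and sequencing on an Illumina NextSeq500. Binding signal is a hexamer's read frequency for a factor divided by its frequency for the tag-only sample.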

The target in assay [2] is ETV5 (Homo sapiens, UniProt P41161 1-510). The note with it: protein: recombinant; tags: N-terminal GST; dsDNA, one strand shown. Put shortly:
as §1

In assay [3] the target is HSF1 (Homo sapiens, UniProt Q00613 1-529). The note with it: protein: recombinant; tags: N-terminal GST; chain copies: 3; dsDNA, one strand shown. Put shortly:
as §1

Assay [4] has as its target T2, SPIC (Homo sapiens, UniProt Q8N5J4 1-248).
T2 sequence: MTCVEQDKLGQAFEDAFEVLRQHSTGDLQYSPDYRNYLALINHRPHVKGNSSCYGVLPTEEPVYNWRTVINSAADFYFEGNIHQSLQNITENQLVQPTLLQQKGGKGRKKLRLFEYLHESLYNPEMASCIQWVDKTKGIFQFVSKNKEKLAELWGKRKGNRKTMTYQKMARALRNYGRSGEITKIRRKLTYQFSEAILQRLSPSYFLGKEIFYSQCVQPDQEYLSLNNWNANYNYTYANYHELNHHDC
To be noted: protein: recombinant; tags: N-terminal GST; dsDNA, one strand shown. Put shortly:
as §1

Assay [5] deals with ELF4 (Homo sapiens, UniProt Q99607 1-663). To be noted: protein: recombinant; tags: N-terminal GST; dsDNA, one strand shown. Put shortly:
as §1

The target in assay [6] is T3, ELK4 (Homo sapiens, UniProt P28324-2 1-405).
T3 sequence: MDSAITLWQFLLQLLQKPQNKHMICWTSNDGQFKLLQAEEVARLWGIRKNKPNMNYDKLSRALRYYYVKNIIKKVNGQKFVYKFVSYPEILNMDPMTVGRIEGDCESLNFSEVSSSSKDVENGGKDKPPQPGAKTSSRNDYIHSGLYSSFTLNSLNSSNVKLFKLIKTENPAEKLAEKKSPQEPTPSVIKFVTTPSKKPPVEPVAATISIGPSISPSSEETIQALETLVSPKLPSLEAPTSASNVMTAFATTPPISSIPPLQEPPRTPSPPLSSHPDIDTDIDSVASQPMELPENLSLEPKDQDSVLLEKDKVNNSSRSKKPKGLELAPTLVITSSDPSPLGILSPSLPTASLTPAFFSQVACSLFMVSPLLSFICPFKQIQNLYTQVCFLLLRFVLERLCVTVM
To be noted: protein: recombinant; tags: N-terminal GST; dsDNA, one strand shown. The method, boiled down: as §1

The target in assay [7] is T4, ETV2 (Homo sapiens, UniProt O00321 1-342).
T4 sequence: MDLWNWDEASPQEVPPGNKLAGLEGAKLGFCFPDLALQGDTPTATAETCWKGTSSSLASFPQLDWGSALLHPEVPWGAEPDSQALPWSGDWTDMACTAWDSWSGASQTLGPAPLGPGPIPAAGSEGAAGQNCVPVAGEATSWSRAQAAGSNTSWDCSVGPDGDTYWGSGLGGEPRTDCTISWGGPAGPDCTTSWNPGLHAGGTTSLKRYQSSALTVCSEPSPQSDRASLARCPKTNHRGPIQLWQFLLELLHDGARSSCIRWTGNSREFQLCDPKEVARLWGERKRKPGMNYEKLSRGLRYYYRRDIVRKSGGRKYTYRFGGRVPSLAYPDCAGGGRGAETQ
The note with it: protein: recombinant; tags: N-terminal GST; dsDNA, one strand shown. Put shortly:
as §1

Assay [8] has as its target T5, ELF3 (Homo sapiens, UniProt P78545 1-371).
T5 sequence: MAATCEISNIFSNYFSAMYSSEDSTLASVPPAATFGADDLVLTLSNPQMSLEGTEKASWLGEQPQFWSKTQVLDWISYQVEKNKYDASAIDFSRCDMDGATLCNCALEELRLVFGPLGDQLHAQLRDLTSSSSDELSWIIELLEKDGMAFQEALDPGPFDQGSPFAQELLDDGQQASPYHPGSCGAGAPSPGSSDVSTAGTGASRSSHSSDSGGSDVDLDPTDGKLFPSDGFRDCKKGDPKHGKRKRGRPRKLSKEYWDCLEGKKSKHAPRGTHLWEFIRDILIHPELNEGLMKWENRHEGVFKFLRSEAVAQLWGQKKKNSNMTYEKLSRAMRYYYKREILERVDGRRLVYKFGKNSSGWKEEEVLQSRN
To be noted: protein: recombinant; tags: N-terminal GST; dsDNA, one strand shown. The method, boiled down: as §1

Assay [9] concerns the target CRX (Homo sapiens, UniProt O43186 1-299). To be noted: protein: recombinant; tags: N-terminal GST; dsDNA, one strand shown. Put shortly:
as §1

The target in assay [10] is ETV1 (Homo sapiens, UniProt P50549 1-477). To be noted: protein: recombinant; tags: N-terminal GST; dsDNA, one strand shown. The method, boiled down: as §1
For assay [11], the target named is T6, ERF (Homo sapiens, UniProt P50548 1-548).
T6 sequence: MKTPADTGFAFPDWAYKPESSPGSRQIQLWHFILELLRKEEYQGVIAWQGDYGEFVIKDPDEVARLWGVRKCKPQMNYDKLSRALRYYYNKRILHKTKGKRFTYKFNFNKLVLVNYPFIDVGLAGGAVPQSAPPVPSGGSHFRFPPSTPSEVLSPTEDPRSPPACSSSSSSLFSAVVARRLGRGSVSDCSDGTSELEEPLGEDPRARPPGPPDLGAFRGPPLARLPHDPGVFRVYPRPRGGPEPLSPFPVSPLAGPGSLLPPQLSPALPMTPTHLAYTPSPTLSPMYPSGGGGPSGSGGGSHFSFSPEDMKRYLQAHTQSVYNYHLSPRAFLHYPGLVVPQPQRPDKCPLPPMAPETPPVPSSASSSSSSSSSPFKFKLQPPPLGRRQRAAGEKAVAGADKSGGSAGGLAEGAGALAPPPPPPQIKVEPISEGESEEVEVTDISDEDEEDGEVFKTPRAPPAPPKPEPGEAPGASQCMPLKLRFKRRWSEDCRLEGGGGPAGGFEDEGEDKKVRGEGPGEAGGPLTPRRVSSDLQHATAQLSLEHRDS
To be noted: protein: recombinant; tags: N-terminal GST; dsDNA, one strand shown. Put shortly:
as §1

The target of assay [12] is T7, ETV3L (Homo sapiens, UniProt Q6ZN32 1-361).
T7 sequence: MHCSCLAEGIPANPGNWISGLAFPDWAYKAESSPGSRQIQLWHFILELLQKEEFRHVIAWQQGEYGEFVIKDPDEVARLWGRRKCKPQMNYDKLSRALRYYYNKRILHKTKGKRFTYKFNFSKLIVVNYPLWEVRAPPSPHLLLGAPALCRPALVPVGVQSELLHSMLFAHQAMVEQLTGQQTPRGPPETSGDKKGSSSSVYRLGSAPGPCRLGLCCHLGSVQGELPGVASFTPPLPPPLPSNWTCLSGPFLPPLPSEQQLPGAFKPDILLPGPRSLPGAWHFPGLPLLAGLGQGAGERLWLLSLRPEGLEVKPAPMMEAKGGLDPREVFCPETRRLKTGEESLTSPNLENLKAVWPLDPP
To be noted: protein: recombinant; tags: N-terminal GST; dsDNA, one strand shown. The method, boiled down: as §1

The target of assay [13] is T8, ETS2 (Homo sapiens, UniProt P15036 1-469).
T8 sequence: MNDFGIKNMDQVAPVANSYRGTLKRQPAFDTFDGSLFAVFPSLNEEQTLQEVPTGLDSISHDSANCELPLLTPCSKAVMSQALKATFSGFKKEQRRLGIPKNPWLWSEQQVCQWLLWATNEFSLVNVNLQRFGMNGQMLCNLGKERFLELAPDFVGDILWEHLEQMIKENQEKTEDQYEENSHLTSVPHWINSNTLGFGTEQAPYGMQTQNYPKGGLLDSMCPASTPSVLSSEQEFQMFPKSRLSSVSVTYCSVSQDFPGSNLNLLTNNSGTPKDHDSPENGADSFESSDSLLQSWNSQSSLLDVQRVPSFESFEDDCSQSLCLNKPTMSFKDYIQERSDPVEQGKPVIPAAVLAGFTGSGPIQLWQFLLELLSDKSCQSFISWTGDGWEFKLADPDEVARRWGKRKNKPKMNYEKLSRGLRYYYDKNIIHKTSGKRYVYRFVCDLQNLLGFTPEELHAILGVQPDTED
The note with it: protein: recombinant; tags: N-terminal GST; dsDNA, one strand shown. The method, boiled down: as §1

Assay [14] deals with T9, SPDEF (Homo sapiens, UniProt O95238 1-335).
T9 sequence: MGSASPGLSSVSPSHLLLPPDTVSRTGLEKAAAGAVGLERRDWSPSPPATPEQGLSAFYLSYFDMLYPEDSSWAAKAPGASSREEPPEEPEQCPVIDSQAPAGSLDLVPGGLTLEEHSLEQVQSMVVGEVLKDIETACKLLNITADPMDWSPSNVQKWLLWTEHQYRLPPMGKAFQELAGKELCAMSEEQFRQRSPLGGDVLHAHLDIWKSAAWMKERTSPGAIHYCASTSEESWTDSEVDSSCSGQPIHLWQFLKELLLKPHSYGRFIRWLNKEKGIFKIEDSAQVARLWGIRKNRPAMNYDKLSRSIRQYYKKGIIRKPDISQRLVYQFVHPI
To be noted: protein: recombinant; tags: N-terminal GST; dsDNA, one strand shown. Put shortly: as §1

Assay [15] concerns the target T10, ETV7 (Homo sapiens, UniProt Q9Y603 1-341).
T10 sequence: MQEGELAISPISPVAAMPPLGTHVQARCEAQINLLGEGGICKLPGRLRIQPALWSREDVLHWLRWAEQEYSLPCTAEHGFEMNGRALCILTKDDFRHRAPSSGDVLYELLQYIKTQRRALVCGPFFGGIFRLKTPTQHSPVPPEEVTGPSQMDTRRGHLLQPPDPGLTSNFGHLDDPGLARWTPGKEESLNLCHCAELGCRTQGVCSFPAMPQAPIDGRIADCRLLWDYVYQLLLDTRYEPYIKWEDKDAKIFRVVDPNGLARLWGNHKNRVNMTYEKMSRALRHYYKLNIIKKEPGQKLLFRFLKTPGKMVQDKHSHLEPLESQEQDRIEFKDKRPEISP
The note with it: protein: recombinant; tags: N-terminal GST; dsDNA, one strand shown. The method, boiled down:
as §1

Assay [16] concerns the target T11, ELF5 (Homo sapiens, UniProt Q9UKW6-2 1-255).
T11 sequence: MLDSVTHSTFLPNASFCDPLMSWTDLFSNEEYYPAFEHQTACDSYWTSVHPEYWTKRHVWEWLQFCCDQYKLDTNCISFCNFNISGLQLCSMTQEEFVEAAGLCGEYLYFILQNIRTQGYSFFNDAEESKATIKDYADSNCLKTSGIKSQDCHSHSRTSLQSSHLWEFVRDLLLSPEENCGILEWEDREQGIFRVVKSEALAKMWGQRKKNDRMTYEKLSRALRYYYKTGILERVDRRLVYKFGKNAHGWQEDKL
The note with it: protein: recombinant; tags: N-terminal GST; dsDNA, one strand shown. The method, boiled down:
as §1

For assay [17], the target named is T12, ETV3 (Homo sapiens, UniProt P41162-2 1-143).
T12 sequence: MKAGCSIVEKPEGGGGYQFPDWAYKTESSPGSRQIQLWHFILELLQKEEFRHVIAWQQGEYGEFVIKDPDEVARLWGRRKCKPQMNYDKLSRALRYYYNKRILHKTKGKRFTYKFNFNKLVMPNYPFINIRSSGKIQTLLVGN
The note with it: protein: recombinant; tags: N-terminal GST; dsDNA, one strand shown. Put shortly: as §1

Assay [18] concerns the target ETV6 (Homo sapiens, UniProt P41212 1-452). To be noted: protein: recombinant; tags: N-terminal GST; dsDNA, one strand shown. The method, boiled down: as §1

ETV5, sequence (P41161 whole entry): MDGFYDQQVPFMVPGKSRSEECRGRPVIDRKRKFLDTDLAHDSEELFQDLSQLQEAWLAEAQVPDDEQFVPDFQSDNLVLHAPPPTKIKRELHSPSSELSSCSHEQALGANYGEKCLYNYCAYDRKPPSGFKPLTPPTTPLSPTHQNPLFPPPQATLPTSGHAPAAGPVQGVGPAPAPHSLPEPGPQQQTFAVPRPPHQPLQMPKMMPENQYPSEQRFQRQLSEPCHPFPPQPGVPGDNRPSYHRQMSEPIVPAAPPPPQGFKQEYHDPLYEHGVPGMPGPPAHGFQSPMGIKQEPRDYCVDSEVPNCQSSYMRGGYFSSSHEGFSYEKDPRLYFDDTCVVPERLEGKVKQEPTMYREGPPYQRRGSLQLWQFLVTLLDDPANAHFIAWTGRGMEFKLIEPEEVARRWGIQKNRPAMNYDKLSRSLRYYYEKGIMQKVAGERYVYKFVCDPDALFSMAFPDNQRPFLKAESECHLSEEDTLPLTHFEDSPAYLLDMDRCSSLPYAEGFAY
HSF1, sequence (Q00613 whole entry): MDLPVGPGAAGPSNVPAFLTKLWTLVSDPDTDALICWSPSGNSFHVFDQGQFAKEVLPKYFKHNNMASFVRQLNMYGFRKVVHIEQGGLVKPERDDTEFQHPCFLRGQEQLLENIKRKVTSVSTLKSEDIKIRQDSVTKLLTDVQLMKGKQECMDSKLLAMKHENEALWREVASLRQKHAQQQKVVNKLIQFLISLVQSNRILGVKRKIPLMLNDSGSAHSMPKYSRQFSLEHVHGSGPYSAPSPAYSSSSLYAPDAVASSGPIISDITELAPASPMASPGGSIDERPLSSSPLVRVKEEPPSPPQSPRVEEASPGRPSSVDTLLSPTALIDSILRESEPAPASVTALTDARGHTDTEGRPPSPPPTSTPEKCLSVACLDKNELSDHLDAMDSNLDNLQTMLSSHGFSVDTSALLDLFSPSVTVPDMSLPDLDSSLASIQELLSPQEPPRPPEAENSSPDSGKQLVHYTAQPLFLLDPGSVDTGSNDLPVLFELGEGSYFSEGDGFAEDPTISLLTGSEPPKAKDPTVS
ETV1, sequence (P50549 whole entry): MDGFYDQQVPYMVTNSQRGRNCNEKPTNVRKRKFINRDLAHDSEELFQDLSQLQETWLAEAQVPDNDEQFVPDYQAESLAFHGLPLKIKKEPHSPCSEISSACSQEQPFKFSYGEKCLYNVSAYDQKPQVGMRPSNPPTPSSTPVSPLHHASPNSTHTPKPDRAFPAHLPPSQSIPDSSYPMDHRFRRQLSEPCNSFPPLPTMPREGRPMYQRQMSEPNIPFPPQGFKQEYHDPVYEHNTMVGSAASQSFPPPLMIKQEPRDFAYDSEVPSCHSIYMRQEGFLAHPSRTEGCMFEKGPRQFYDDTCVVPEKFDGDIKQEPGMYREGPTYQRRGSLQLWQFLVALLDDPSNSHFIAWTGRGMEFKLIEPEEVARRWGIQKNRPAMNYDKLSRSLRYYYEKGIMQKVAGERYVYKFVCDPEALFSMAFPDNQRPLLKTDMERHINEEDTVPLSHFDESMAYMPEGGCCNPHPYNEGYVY
CRX, sequence (O43186 whole entry): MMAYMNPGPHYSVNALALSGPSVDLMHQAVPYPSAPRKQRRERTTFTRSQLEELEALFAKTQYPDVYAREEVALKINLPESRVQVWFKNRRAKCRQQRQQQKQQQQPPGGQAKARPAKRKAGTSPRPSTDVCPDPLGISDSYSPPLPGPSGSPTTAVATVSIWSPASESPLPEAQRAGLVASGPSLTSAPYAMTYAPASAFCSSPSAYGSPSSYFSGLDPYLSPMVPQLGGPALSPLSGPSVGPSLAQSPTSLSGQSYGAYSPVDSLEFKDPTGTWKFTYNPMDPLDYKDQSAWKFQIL
ETV6, sequence (P41212 whole entry): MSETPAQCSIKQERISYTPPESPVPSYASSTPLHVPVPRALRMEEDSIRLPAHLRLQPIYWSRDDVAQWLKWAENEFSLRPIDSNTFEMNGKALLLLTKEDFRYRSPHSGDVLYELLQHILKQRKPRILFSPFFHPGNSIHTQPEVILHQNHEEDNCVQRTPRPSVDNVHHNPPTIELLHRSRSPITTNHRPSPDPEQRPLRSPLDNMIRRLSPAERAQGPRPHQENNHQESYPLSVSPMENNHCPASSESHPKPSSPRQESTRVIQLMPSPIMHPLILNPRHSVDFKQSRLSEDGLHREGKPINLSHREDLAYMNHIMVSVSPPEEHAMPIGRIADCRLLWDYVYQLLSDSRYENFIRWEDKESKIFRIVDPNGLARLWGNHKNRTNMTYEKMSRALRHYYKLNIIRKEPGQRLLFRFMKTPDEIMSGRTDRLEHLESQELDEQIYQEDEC
ELF4, sequence (Q99607 whole entry): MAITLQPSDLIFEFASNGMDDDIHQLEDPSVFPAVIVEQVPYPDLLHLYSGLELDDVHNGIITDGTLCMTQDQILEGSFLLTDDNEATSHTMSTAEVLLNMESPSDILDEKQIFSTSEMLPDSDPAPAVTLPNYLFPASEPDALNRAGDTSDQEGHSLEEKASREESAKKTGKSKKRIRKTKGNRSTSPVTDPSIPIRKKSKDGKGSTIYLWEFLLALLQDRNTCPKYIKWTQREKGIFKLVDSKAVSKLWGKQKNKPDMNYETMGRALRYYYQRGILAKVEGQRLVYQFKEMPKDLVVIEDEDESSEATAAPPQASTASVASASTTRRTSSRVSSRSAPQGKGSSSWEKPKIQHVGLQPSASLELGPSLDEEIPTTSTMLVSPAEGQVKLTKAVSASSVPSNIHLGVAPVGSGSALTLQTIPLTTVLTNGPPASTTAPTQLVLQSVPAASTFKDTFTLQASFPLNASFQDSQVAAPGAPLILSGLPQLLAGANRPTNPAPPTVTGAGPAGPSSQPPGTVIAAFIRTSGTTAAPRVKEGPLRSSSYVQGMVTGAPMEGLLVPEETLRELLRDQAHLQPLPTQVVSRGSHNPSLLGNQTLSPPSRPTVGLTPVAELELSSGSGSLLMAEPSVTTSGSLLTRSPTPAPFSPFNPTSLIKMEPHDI

In the case of ACGTCC, the binding signal in assay [1] is 1.81 fold enrichment (6-mer frequency, TF over GST control); in assay [2] it was 1.65 fold enrichment (6-mer frequency, TF over GST control); in assay [3], 1.07 fold enrichment (6-mer frequency, TF over GST control); in [4] it was 1.59 fold enrichment (6-mer frequency, TF over GST control); in [5], 1.54 fold enrichment (6-mer frequency, TF over GST control); in assay [6], 1.46 fold enrichment (6-mer frequency, TF over GST control). In addition, the binding signal was 1.39 fold enrichment (6-mer frequency, TF over GST control) in assay [7]; 1.39 fold enrichment (6-mer frequency, TF over GST control) in [8]; 1.01 fold enrichment (6-mer frequency, TF over GST control) in [9]; 1.63 fold enrichment (6-mer frequency, TF over GST control) in assay [10]; 1.49 fold enrichment (6-mer frequency, TF over GST control) in assay [11]; 1.59 fold enrichment (6-mer frequency, TF over GST control) in assay [12]. For the same sequence, the binding signal in assay [13] is 1.64 fold enrichment (6-mer frequency, TF over GST control); in [14], 2.11 fold enrichment (6-mer frequency, TF over GST control); in assay [15] it was 1.61 fold enrichment (6-mer frequency, TF over GST control); in assay [16] it was 1.77 fold enrichment (6-mer frequency, TF over GST control); in [17], 1.61 fold enrichment (6-mer frequency, TF over GST control); in assay [18], 1.74 fold enrichment (6-mer frequency, TF over GST control).
